The list is not random: actives were taken first. Their share in the collection is about 12%.
HP1b chromo inh: HTS for Inhibitors of HP1-beta Chromodomain Interactions with Methylated Histone Tails. Chromobox protein homolog 1 (Homo sapiens), P83916. AlphaScreen HP1-beta / biotin-H3K9me3 peptide binding. Potency, µM (highest dose often 114 µM), inactives show top-dose activity change, negative = inhibition, most hits filed as inhibitors. actives 0.56% (n = 390,000). AID 540317, 2011; also: nearly all actives have a fitted effect of over 70% in size
Target sequence (P83916 whole entry, looked up): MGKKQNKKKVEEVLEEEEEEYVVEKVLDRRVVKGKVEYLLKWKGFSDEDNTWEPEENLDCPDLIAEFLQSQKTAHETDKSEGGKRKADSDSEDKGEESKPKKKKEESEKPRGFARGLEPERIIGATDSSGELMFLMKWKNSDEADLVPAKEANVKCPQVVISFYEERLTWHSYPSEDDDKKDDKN
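AlphaScreen: HP1-beta (50 nM) preformed 30 min with biotin-H3(1-18)K9me3 peptide (50 nM) in PBS pH 7.4, 0.01% Tween-20. Compound added for 30 min at RT, then streptavidin donor/nickel chelate acceptor beads (10 ug/mL) for 30 min.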
Sfp inh: qHTS Assay for Inhibitors of Bacillus subtilis Sfp phosphopantetheinyl transferase (PPTase). 4'-phosphopantetheinyl transferase ffp (Bacillus subtilis), Q9F4F7. Biochemical Sfp PPTase activity, qHTS. Potency, µM, for the others: largest response in the series, negative = inhibition, actives largely listed as inhibitors. actives 3.5% (n = 310,000). AID 1490, 2009;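 also: the enzyme is Sfp with the accession as filed and its product quenches rhodamine fluorescence; 0% = enzyme reaction without inhibitor and -100% = no enzyme wells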
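Sfp 15 nM + cpd, 15 min RT; start w/ rhodamine-CoA 5 uM, BHQ-2-YbbR 12.5 uM (final); 50 mM Hepes pH 7.6, 10 mM MgCl2, 0.01% NP-40, 0.01% BSA; read 525/598 nm at 0 and 30 min.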
BAZ2B block: qHTS Assay for Inhibitors of BAZ2B; Bromodomain adjacent to zinc finger domain protein 2B (Homo sapiens), Q9UIF8; AlphaScreen BAZ2B-H3K14Ac peptide displacement; Potency, µM (top dose mostly 114 µM), inactives show at the top dose activity change, negative = inhibition, usual class: inhibitors; actives 4.4% (n = 360,000); AID 504333, 2011; also: % is scaled to controls: 0 for no effect and ±100 for the full control effect; nearly all actives have a fitted effect of over 60% in size
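AlphaScreen luminescence quantifies BAZ2B engagement of H3K14Ac peptide; the protein and biotinylated peptide are both at 50 nM final, buffer PBS pH 7.4 with 0.01% Tween-20, all steps at room temperature.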
G9a inh: qHTS Assay for Inhibitors of Histone Lysine Methyltransferase G9a | Histone-lysine N-methyltransferase EHMT2 (Homo sapiens), Q96KQ7 | G9a H3K9 monomethylation, AlphaScreen, 2 h | Potency, µM (highest dose often 102 µM), without a hit: at the top dose activity, negative = inhibition, usual class: inhibitors | actives 8.8% (n = 350,000) | AID 504332, 2011; also: % is scaled to controls: 0 for no effect and ±100 for the full control effect; nearly all actives have a fitted effect of over 75% in size
Target sequence (Q96KQ7 913-1193 limits assumed): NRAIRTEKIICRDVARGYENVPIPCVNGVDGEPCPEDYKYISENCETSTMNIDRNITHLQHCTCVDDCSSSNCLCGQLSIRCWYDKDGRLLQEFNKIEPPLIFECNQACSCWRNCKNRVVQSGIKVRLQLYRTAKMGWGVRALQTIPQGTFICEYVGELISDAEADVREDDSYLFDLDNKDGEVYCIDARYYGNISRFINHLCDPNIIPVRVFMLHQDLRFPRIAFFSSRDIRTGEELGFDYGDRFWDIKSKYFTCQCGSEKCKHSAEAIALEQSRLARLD
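Readings reflect AlphaScreen signal from monomethyl-H3K9 antibody detection. HMT at 20 nM; substrate b-H3K9 500 nM; cofactor SAM 20 uM; 2 h RT reaction; compounds tested as titrations in qHTS with 15 min preincubation.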
L3MBTL1 inh-1: qHTS Assay for the Inhibitors of L3MBTL1; Lethal(3)malignant brain tumor-like protein 1 (Homo sapiens), Q9Y468; Potency, µM (doses to about 57.1 µM), for inactives: at the highest dose activity, negative = inhibition, usual class: inhibitors; actives 0.66% (n = 230,000); AlphaScreen L3MBTL1–H3K9me1 peptide binding; also: % is scaled to controls: 0 for no effect and ±100 for the full control effect; nearly all actives have a fitted effect of over 60% in size
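AlphaScreen assay: L3MBTL1 (50 nM final) was preincubated 30 min at room temperature with biotinylated H3(1-15)K9me1 peptide (75 nM final), then 30 min with library compounds; streptavidin donor and nickel chelate acceptor beads (10 ug/mL final) added, 30 min dark.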
JMJD2A Tudor inh: qHTS Assay for Inhibitors of JMJD2A-Tudor Domain | AlphaScreen JMJD2A-Tudor / H3K4me3 peptide binding | Potency, µM (doses to about 114 µM), without a hit: at the top dose activity change, negative = inhibition, actives largely listed as inhibitors | actives 4.4% (n = 390,000); also: % is scaled to controls: 0 for no effect and ±100 for the full control effect; nearly all actives have a fitted effect of over 50% in size
L3MBTL1 inh-2: qHTS Assay for the Inhibitors of L3MBTL1: Hit Validation. actives 91% (n = 500). Potency, µM, hits mostly inhibitors. AID 540279, 2011. L3MBTL1 methyl-lysine binding inhibition, biochemical qHTS. shares compounds with L3MBTL1 inh-1; also: nearly all actives have a fitted effect of over 70% in size
AlphaScreen ctr2: qHTS Assay for the Inhibitors of L3MBTL1: Hit Validationin AlphaScreen Counterscreen; AlphaScreen counterscreen, signal inhibition; 500 tested, under 10 active; Potency, µM (top dose mostly 57.1 µM), for inactives: at the highest dose activity change, negative = inhibition, most hits filed as inhibitors; shares compounds with L3MBTL1 inh-1; also: 0% is about no effect
* marks the source's active call; other numbers are inactive results; ? = inconclusive; nt = not tested or not shown; [ ] = another dose, or the depositor's remark. Calls follow the shape of the dose curve; as a rule, active = well fitted curve in the direction sought with a large enough effect; inconclusive = small, poorly fitted or top-dose-only effect, or another doubt; inactive = no such curve, though single readings can be large; an effect the other way counts as inactive or inconclusive. Potency is read from the fitted curve at half-maximal effect.

SMILES	HP1b chromo inh	Sfp inh	BAZ2B block	G9a inh	L3MBTL1 inh-1	JMJD2A Tudor inh	L3MBTL1 inh-2	AlphaScreen ctr2
O=C(O)c1c2c(nc3ccccc13)/C(=C/c1ccc(O)cc1)CC2	-20%	-21%	40µM*	22µM*	4µM*	56µM*	1.5*	2%
COC(=O)c1ccccc1NC(=O)c1noc2c1CCC2	?	?	50µM*	45µM*	28µM*	50µM*	9.5*	4%
O=C1NC(=O)/C(=C\c2ccc(O)cc2O)S1	?	?	28µM*	18µM*	4µM*	20µM*	1.7*	?
O=C(CC1NCCNC1=O)Nc1ccc(F)c(Cl)c1 (stereo not given)	20%	nt	-12%	10%[59 µM]	nt	-8%	nt	nt
Cc1ccc(C(=O)Oc2cccnc2)cc1[N+](=O)[O-]	24%	8%	-9%	?	-1%	-7%	nt	nt
CCn1c(SC(C)C(=O)O)nc2sc3c(c2c1=O)CCC3 (stereo not given)	9%	10%	50µM*	?	28µM*	89µM*	3.4*	2%
COc1ccc(NC(=O)CN(C)C(=O)c2cc3c(s2)CCC3)cc1	13µM*	nt	6.3µM*	13µM*	3.2µM*	14µM*	0.75*	5%
N#C/C(=C\c1ccc(C(=O)O)cc1)c1nc2sc3c(c2c(=O)[nH]1)CCCC3	-33%	-13%	45µM*	40µM*	22µM*	?	11*	-24%
COc1ccc(N2CCN(S(=O)(=O)CCNC(=O)c3cccs3)CC2)cc1	10%	nt	-7%	?	3%	-6%	nt	nt
O=C(O)CCc1ccc(-c2cccs2)n1CCC(=O)O	28%	7.9µM*	?	20µM*	4µM*	-29%	17*	-21%
CCn1c(=O)c2cc(C(=O)N(CCCOC(C)C)Cc3ccco3)sc2c2ccccc21	32%	nt	-24%	-7%[59 µM]	nt	-16%	nt	nt
O=C(CCCSc1ccccc1)Nc1nc(-c2ccco2)c(-c2ccco2)s1	28µM*	16µM*	22µM*	?	22µM*	40µM*	24*	?
O=C(Nc1cc2c(oc1=O)CCCC2=O)c1ccc(Cl)cc1	-65%	0%	40µM*	4%[12.7 µM]	16µM*	14µM*	3.8*	11%
COc1ccc2nc(-n3c(O)c(C4=c5ccccc5=NC4=O)[nH]c3=S)sc2c1	?	50µM*	13µM*	?	3.2µM*	?	3.4*	?
COc1ccc(NC(=O)Cn2ncc(Cl)c(Cl)c2=O)cc1S(=O)(=O)N1CCOCC1	-1%	-1%	?	-5%[59 µM]	14µM*	-26%	12*	23%
C=CCn1c(SCC(=O)c2ccc(O)c(O)c2)nnc1-c1ccc(OC)cc1	4%	nt	-19%	-3%[0.501 µM]	8.9µM*	?	13*	0%
O=C(Nc1ccccc1C(=O)NC1CC1)c1ccc([N+](=O)[O-])o1	-22%	nt	?	?	32µM*	?	19*	9%
Nc1c2c(nc3ccccc13)CCCC2	17%	-2%	-5%	-36%[59 µM]	0%	-17%	nt	nt
Fc1ccc(N2CCN(C(=S)NCc3ccco3)CC2)cc1	-12%	11%	?	?	nt	?	nt	nt
CC(=O)N/C(=C\c1ccccc1)C(=O)Nc1ccccc1C	22%	8%	-26%	?	-4%	-14%	nt	nt
COc1ccc(C2=C(C)C(N3CCN(C(=O)c4ccco4)CC3)=NS2(=O)=O)cc1	51%	12%	?	0%	nt	-18%	nt	nt
CCSC1=NC(C)(C)C=C(C)N1	7%	6%	0%	20%[59 µM]	6%	-9%	nt	nt
CCc1nc2sc3ccccc3c(=O)c2c(=O)n1Cc1ccco1	-10%	40µM*	?	-19%[59 µM]	32µM*	56µM*	17*	9%
Cc1ccc(C)c(N2CCN(C(=O)CSCc3ccccc3Cl)CC2)c1	46%	nt	12%	36%[59 µM]	nt	17%	nt	nt
Cc1ccc(N=Nc2ccc(O)c3ncccc23)cc1	?	32%	?	?	40µM*	?	17*	?
SMILES	HP1b chromo inh	Sfp inh	BAZ2B block	G9a inh	L3MBTL1 inh-1	JMJD2A Tudor inh	L3MBTL1 inh-2	AlphaScreen ctr2
Cc1ccc(-c2nc3c(c(=O)[nH]c(=O)n3Cc3ccccc3)n2C)o1	-11%	10µM*	?	1.4µM*	10µM*	?	3.4*	16%
Cc1nc2cc(-c3ccccc3)nn2c(C)c1CCC(=O)N1CCN(c2ccc(F)cc2)CC1	5%	nt	-32%	-11%[59 µM]	nt	-28%	nt	nt
CCCCCCCCCCOc1cc2c(=O)c(C(=O)OCC)c[nH]c2cc1OCC	nt	-3%	nt	11%[12.7 µM]	nt	nt	nt	nt
CCCN(CCC)C(=O)c1ccc2nc(-c3ccc(OC)c(OC)c3)c(-c3ccc(OC)c(OC)c3)nc2c1	74%	-2%	5%	3%	nt	10%	nt	nt
OC[C@@H]1O[C@H](O)[C@H](O)[C@@H](O)[C@@H]1O	nt	-3%	nt	nt	nt	nt	nt	nt
Fc1ccc(N2CCN(Cc3c[nH]c4ccccc34)CC2)cc1	nt	-2%	?	-10%[59 µM]	?	nt	nt	nt
O=C(OCCn1c(=S)sc2ccccc21)c1ccccc1	68%	nt	nt	nt	nt	12%	nt	nt

From PubChem BioAssay
